This is part of a sample that, as a whole, favours compounds with a hit. Of some 83,000 tested, about 20% had one in any assay.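 Interpretation: 100, growth as untreated; towards 0, rising growth inhibition; 0, no net growth; 0 to -100, cell death. Compounds scoring below 10 were considered active.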 Active and inactive are the calls of the source.
How the values were obtained:
Test in all cases: NCI-60 one-dose screen, 48 h (100 = growth as untreated, 0 = no growth, -100 = all killed)
[1] = tested on: SR leukemia; details: 10 µM unless noted
[2] = tested on: RPMI-8226 leukemia; details: 10 µM unless noted
[3] = tested on: OVCAR-5 ovarian; details: 10 µM unless noted
[4] = tested on: OVCAR-4 ovarian; details: 10 µM unless noted
[5] = tested on: SK-OV-3 ovarian; details: 10 µM unless noted
[6] = tested on: IGROV1 ovarian; details: 10 µM unless noted
[7] = tested on: OVCAR-3 ovarian; details: 10 µM unless noted
[8] = tested on: HS 578T breast; details: 10 µM
[9] = tested on: NCI/ADR-RES ovarian; details: 10 µM unless noted
[10] = tested on: BT-549 breast; details: 10 µM unless noted
[11] = tested on: MDA-MB-435 melanoma; details: 10 µM unless noted
[12] = tested on: SW-620 colon; details: 10 µM unless noted
[13] = tested on: MCF7 breast; details: 10 µM unless noted
[14] = tested on: HCT-116 colon; details: 10 µM unless noted
[15] = tested on: HCC-2998 colon; details: 10 µM
[16] = tested on: KM12 colon; details: 10 µM unless noted
[17] = tested on: T-47D breast; details: 10 µM unless noted
[18] = tested on: OVCAR-8 ovarian; details: 10 µM unless noted

Measured: growth

C=C1CC[C@@H]2[C@](C)(COC(C)=O)[C@H](OC(C)=O)CC[C@@]2(C)[C@@H]1C/C=C1/C(=O)OC[C@H]1OC(C)=O
active: [1] 5.73% | [7] -21.3% | [12] -21.9% | [14] -37.3%
inactive: [2] 14.1% | [3] 53.7% | [4] 66.5% | [5] 101% | [6] 103% | [8] 100% | [9] 25% | [10] 27.4% | [11] 33.1% | [13] 22.9% | [15] 67.3% | [16] 52.8%

C=CC[n+]1c(/C=C/C=C2\N(C)c3ccccc3C2(C)C)sc2ccc(OC)cc21
inactive: [1] 11.7% | [3] 22.4% | [4] 25.1% | [6] 40.9% | [7] 13.3% | [8] 53.6% | [9] 71.7% | [17] 12.1% | [10] 14.6% | [11] 12.8% | [12] 19.9% | [14] 11.6% | [15] 30.2% | [16] 13.4%
active: [2] 1.33% | [5] -13.8% | [13] 6.97%

N#CC1(C#N)C(c2cccs2)NC(c2cccs2)C1(C#N)C#N (configuration not stated)
inactive: [1] 110% | [2] 107% | [3] 109% | [4] 92.7% | [5] 99.1% | [6] 101% | [7] 98.1% | [8] 104% | [9] 97.6% | [17] 91% | [10] 101% | [11] 107% | [12] 108% | [13] 90.3% | [14] 97.6% | [15] 100% | [16] 100%

COC[C@@H](C)n1c(C2CCOCC2)nc2c1C1C=C(OC)C(c3c(C)noc3C)=CC1N=C2 (some centres not stated)
inactive: [1] 31.1% | [2] 10.4% | [3] 70.3% | [4] 42.8% | [5] 39.6% | [6] 39.4% | [7] 28.9% | [8] 35% | [9] 43.4% | [17] 44.6% | [10] 62.6% | [11] 41.6% | [12] 72.1% | [13] 15.5% | [14] 53.4% | [15] 52.7% | [16] 43%

CN1CCN(CC(=O)Nc2ccc(-c3nc4ccccc4s3)cc2)CC1
inactive: [2] 88.1% | [3] 72.9% | [4] 87.3% | [5] 94.2% | [6] 80.6% | [7] 99.2% | [8] 93.7% | [9] 85.6% | [17] 54.1% | [10] 80.7% | [11] 25.4% | [12] 102% | [13] 36.8% | [14] 70.9% | [15] 77.3% | [16] 85.6%
active: [1] 6.26%

Oc1ccc(C(c2ccc(O)cc2)C(Cl)(Cl)Cl)cc1
inactive: [1] 87.8% | [2] 83.4% | [3] 88.5% | [4] 94.2% | [5] 118% | [6] 93% | [7] 105% | [8] 88.3% | [9] 94.9% | [17] 94.3% | [11] 104% | [12] 114% | [13] 111% | [14] 83.8% | [15] 122% | [16] 104%

COc1cc(C2CC(c3ccc(Cl)cc3)=NN2c2ccc(Cl)cc2)cc(OC)c1OC (configuration not stated)
inactive: [1] 98.7% | [2] 83.3% | [18] 101% | [3] 88.1% | [4] 83.2% | [5] 98.2% | [8] 84% | [9] 95.6% | [17] 86.1% | [10] 95.6% | [11] 93.3% | [12] 96.6% | [13] 89.5% | [14] 93.6% | [16] 96.5%

CN1CCN(c2nc(NCCNc3ccnc4cc(Cl)ccc34)c3ccccc3n2)CC1
active: [1] -23.4% | [2] 3.82% | [4] -0.851% | [17] 0.35% | [11] -11.4% | [14] 6.36% | [15] 9.65%
inactive: [3] 59.9% | [5] 44.6% | [6] 30.2% | [7] 17.4% | [8] 28.2% | [10] 28.3% | [12] 26.5% | [13] 36% | [16] 29.2%

Cn1ncc(Cl)c1-c1cc(C(=O)N[C@H](CN)Cc2cccc(F)c2)sc1Cl
active: [1] -29.6% | [2] -10.3% | [5] -12.8% | [6] -21.5% | [17] -24.7% | [10] -4.28% | [11] 4.34% | [13] -11.7% | [15] -78.2% | [16] 1.36%
inactive: [3] 35.3% | [4] 35.6% | [7] 31% | [9] 28.6% | [12] 39.8% | [14] 12.8%

Reference: PubChem BioAssay (NCI)
